# Data reported in PubChem BioAssay.
# The source made the active and inactive calls.
# Tests used:
# [1] = optical density shifts of acrAB sulA E. coli – strain DRC41, OD650, 48 h, E. coli filamentation inducer project, primary screen (AID 1152); details: higher = more signal, called active from +8 up or from −8 down;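 note: E. coli MC1000 strain DRC41 lacking acrAB efflux pump and sulA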
# [2] = probe aLefty1 binding on compound microarray – biochemical, small-molecule microarray, 635/667 nm fluorescence, primary screen (AID 1153); details: higher = more signal;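 note: score merges spot fluorescence with signal-to-noise ratio from the scanned slide images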
# [3] = plasmodial surface anion channel blockers, osmotic lysis – cell-based, P. falciparum Indochina, OD700, 1 h, primary screen (AID 1154); details: P. falciparum Indochina infected RBC osmotic lysis, higher = more signal, called active from +8 up or from −8 down
# [4] = plasmodial surface anion channel blockers, osmotic lysis – cell-based, P. falciparum Indochina, OD700, 2 h, primary screen (AID 1155);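 note: lysis reports solute entry through the parasite surface anion channel PSAC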; details: P. falciparum Indochina infected erythrocytes, higher = more signal, called active from +8 up or from −8 down
# [5] = changes in parasitized red cell lysis, either direction – P. falciparum Indochina, OD700, 3 h, PSAC antagonist project, primary screen (AID 1156); details: P. falciparum-infected erythrocytes, osmotic lysis, higher = more signal, called active from +8 up or from −8 down
# [6] = plasmodial surface anion channel blockers, osmotic lysis – cell-based, P. falciparum Indochina, OD700, 18 h, primary screen (AID 1157); details: P. falciparum Indochina infected erythrocytes, osmotic lysis OD700, 18 h; higher = more signal, called active from +8 up or from −8 down
# [7] = S6 kinase pathway phospho-S6 level changes – cell-based, A549, cytoblot, luminescence, serum-stimulated, primary screen (AID 1158); details: 5 h, higher = more signal;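 note: serum-stimulated A549 lung adenocarcinoma cells; signal is phosphorylated S6 detected by cytoblot immunostaining with HRP secondary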
# [8] = target: NADPH oxidase 2 (Homo sapiens) (UniProt P04839); experiment: compounds shifting NOX2 Amplex Red fluorescence – cell-based, HEK293-NOX2, PMA-stimulated, NOX inhibitor project, primary screen (AID 1159); details: 45 min, higher = more signal, called active from +8 up or from −8 down; note: test concentration not given here
# [9] = target: NADPH oxidase 4 (Homo sapiens) (UniProt Q9NPH5); experiment: compounds shifting NOX4 Amplex Red fluorescence – cell-based, HEK293-NOX4, tetracycline-induced, NOX inhibitor project, primary screen (AID 1160); details: HEK293-NOX4, Amplex Red H2O2 fluorescence, 45 min; higher = more signal, called active from +8 up or from −8 down
# [10] = target: NADPH oxidase 5 (Homo sapiens) (UniProt Q96PH1); experiment: compounds shifting NOX5 Amplex Red fluorescence – cell-based, HEK293-NOX5, NOX inhibitor project, primary screen (AID 1161); details: HEK293-NOX5, ionomycin, 45 min, higher = more signal
# [11] = compound effects on lung adenocarcinoma cell viability – A549, calcein-AM fluorescence, 48 h, basal, profiling panel (AID 1162); details: higher = more signal; note: test concentration not given here
# [12] = compound effects on differentiated 3T3-L1 adipocyte viability – cell-based, 3T3-L1 adipocytes, calcein-AM fluorescence, 48 h, basal, profiling panel (AID 1163); details: 3T3-L1 adipocytes viability, higher = more signal; note: test concentration not given here
# [13] = compound effects on hepatocellular carcinoma cell viability – HepG2, calcein-AM fluorescence, 48 h, basal, profiling panel (AID 1164); details: higher = more signal; note: test concentration not given here
# [14] = compound effects on multiple myeloma cell viability – MM1S, calcein-AM fluorescence, 48 h, basal, profiling panel (AID 1165); details: higher = more signal;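 note: viability of MM1S multiple myeloma cells under basal unstimulated conditions; test concentration not given here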
# [15] = calcein-AM signal in unstimulated myeloma cells – cell-based, calcein-AM fluorescence, 48 h, PK04 Diversity Set, profiling panel (AID 1166); details: RPMI8226 myeloma viability, higher = more signal;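 note: cells grown under basal conditions without added stimulus; test concentration not given here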
# [16] = JC-1 mitochondrial signal, unstimulated HepG2 cells – cell-based, JC-1 fluorescence, 24 h, 100 nL compound, profiling panel (AID 1167); details: HepG2 mitochondrial potential, higher = more signal; note: test concentration not given here
# [17] = JC-1 mitochondrial signal, unstimulated adipocytes – cell-based, JC-1 fluorescence, 3T3-L1 adipocytes, 24 h, 100 nL compound, profiling panel (AID 1168); details: JC-1 mitochondrial fluorescence, higher = more signal, called active from +8 up or from −8 down; note: test concentration not given here
# [18] = JC-1 mitochondrial signal, unstimulated myeloma cells – cell-based, JC-1 fluorescence, RPMI8226, 24 h, 100 nL compound, profiling panel (AID 1169); details: JC-1 mitochondrial potential fluorescence, higher = more signal; note: test concentration not given here
# [19] = JC-1 mitochondrial signal, unstimulated MM1S myeloma – cell-based, JC-1 fluorescence, 24 h, 100 nL compound, profiling panel (AID 1170); details: MM1S mitochondrial potential, higher = more signal; note: test concentration not given here
# [20] = resazurin metabolic signal in A549 cells – cell-based, resazurin fluorescence, 24 h, PK04 Diversity Set, profiling panel (AID 1171); details: A549 viability, higher = more signal, called active from +8 up or from −8 down; note: test concentration not given here
# Chain of NADPH oxidase 4 (Homo sapiens) (Q9NPH5 whole entry, looked up): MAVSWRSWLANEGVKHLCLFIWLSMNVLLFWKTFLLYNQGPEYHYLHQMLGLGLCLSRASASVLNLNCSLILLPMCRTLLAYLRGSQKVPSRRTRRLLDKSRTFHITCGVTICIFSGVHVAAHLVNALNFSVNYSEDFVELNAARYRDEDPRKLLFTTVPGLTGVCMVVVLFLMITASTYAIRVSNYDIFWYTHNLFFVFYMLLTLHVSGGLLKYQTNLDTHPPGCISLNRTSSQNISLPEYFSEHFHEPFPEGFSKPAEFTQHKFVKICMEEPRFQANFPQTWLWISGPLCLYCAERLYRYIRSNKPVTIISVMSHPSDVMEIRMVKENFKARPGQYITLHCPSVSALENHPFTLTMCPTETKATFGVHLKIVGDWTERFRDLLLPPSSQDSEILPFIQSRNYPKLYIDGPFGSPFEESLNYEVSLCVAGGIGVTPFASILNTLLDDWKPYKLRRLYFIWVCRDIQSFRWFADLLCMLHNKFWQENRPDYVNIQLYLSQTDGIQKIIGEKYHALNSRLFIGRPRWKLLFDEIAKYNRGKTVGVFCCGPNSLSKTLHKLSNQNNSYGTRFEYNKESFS
# Chain of NADPH oxidase 2 (Homo sapiens) (P04839 whole entry, looked up): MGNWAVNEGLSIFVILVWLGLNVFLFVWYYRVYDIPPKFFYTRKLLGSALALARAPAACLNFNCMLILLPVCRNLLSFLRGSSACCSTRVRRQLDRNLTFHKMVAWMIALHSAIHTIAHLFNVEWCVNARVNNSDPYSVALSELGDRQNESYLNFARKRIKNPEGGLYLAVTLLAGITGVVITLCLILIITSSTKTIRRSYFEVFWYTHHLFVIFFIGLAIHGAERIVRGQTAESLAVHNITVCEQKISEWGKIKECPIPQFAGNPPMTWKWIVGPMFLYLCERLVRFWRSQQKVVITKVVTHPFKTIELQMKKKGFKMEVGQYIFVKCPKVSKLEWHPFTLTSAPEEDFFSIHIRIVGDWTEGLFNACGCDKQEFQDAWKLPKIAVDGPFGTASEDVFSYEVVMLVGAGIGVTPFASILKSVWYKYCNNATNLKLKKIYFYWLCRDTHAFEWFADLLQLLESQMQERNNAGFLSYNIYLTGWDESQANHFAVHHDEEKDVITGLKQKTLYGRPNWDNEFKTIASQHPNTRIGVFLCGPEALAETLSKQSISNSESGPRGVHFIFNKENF
# Chain of NADPH oxidase 5 (Homo sapiens) (Q96PH1 whole entry, looked up): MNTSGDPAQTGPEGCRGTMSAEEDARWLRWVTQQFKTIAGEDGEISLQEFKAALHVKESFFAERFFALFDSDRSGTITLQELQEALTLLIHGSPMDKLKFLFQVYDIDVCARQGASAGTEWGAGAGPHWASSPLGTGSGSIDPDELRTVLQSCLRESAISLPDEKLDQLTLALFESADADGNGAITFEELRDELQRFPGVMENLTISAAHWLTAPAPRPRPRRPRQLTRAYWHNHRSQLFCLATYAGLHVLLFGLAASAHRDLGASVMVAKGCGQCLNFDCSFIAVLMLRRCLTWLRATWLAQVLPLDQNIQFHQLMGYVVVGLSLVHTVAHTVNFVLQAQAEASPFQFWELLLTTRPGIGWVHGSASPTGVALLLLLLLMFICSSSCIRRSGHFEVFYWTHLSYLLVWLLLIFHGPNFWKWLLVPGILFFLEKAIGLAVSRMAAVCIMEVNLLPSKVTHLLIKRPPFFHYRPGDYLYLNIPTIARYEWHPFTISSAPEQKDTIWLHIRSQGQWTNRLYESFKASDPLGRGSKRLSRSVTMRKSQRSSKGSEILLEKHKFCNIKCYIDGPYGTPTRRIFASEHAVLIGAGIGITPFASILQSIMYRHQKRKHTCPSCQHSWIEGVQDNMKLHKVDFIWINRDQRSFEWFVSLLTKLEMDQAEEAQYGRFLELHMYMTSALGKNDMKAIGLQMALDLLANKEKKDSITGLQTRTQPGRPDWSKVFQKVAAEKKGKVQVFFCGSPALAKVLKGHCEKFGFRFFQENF
Compound,z-score [1],composite z-score [2],z-score [3],z-score [4],z-score [5],z-score [6],z-score [7],z-score [8],z-score [9],z-score [10],z-score [11],z-score [12],z-score [13],z-score [14],z-score [15],z-score [16],z-score [17],z-score [18],z-score [19],z-score [20]
COC(=O)[C@@H]1CC[C@H](C)[C@@H](c2ccc(C)cc2)N1C(=O)c1ccc(C=NOCC[C@@H]2C=C[C@H](OC(C)=O)[C@@H](COC(C)=O)O2)cc1,0.118 (inactive),-0.111,3.09 (inactive),0.897 (inactive),0.533 (inactive),0.858 (inactive),-0.994,-1.19 (inactive),0.605 (inactive),-0.134,-0.521,0.556,-1.13,-0.958,-1.32,-0.674,-1.67 (inactive),0.682,-0.136,0.154 (inactive)
CC(CCN1CCCc2nc(C)c(C)cc21)=NO[C@@H](C)c1cc(-c2c(C)cc(C)cc2C)no1,1.22 (inactive),0.0402,3.44 (inactive),0.762 (inactive),1.35 (inactive),0.465 (inactive),0.124,-1 (inactive),-0.469 (inactive),0.221,0.91,-0.0581,1.42,-0.603,-0.843,3.04,-0.127 (inactive),-0.0137,-1.08,-0.102 (inactive)
O=C1[C@H]2[C@H]3[C@H](O)[C@H](O)CC(=NOCc4ccccc4)[C@@H]3CC[C@H]2C(=O)N1c1ccc(F)cc1F,-0.246 (inactive),-0.391,1.17 (inactive),-0.56 (inactive),0.512 (inactive),-1.36 (inactive),2.35,-0.409 (inactive),0.18 (inactive),0.343,0.504,-0.23,0.688,0.635,1.13,1.51,-0.371 (inactive),-0.261,-1.57,-1.03 (inactive)
COC(=O)C=CCCc1coc(C=CCNC(=O)OC)n1,-0.747 (inactive),0.632,1.78 (inactive),0.713 (inactive),1.13 (inactive),0.247 (inactive),0.41,0.575 (inactive),0.532 (inactive),0.21,-0.538,0.868,-0.586,0.585,-2.19,0.0672,-0.944 (inactive),0.073,0.681,-1.18 (inactive)
CCOC(=O)C1=NO[C@]2(C=C(Br)C3(OCCCO3)[C@H]3O[C@H]32)C1,0.209 (inactive),-0.0075,-0.228 (inactive),0.142 (inactive),-0.348 (inactive),0.0748 (inactive),-0.428,1.18 (inactive),0.492 (inactive),0.12,-0.718,-0.188,-0.186,-0.986,-0.172,-1.04,-0.207 (inactive),0.157,0.199,0.0721 (inactive)
CC(C)CON=C1C[C@@H](O)[C@@H](O)[C@@H]2[C@@H]3C(=O)N(c4cccc(Oc5ccccc5)c4)C(=O)[C@@H]3CC[C@@H]12,-0.211 (inactive),-0.321,2.34 (inactive),-0.696 (inactive),1.07 (inactive),-1.36 (inactive),0.6,-0.191 (inactive),0.352 (inactive),-0.51,1.52,0.797,0.626,-0.779,0.0135,0.291,0.411 (inactive),0.615,-1.78,-0.908 (inactive)
CC(C)=CCCC(C)=CCON=C1C[C@@H](O)[C@@H](O)[C@@H]2[C@@H]3C(=O)N(Cc4ccccc4)C(=O)[C@@H]3CC[C@H]12,-0.169 (inactive),-0.0197,4.49 (inactive),-0.206 (inactive),0.957 (inactive),-0.748 (inactive),-0.352,1.51 (inactive),0.913 (inactive),-2.3,-0.424,0.753,-0.908,-0.13,-1.41,1.66,-0.468 (inactive),0.394,-0.0142,0.539 (inactive)
CCOC(=O)[C@H](CC(C)C)NC(=O)CCC1CC(OC(=O)NCCc2ccc(F)cc2)CC2(CCCC(COC(=O)NCCOc3ccccc3)O2)O1 (stereo not given in full),-0.221 (inactive),-0.263,4.92 (inactive),0.394 (inactive),0.881 (inactive),0.323 (inactive),0.45,1.82 (inactive),0.31 (inactive),1.33,-0.331,0.593,-2.7,-3.46,-3.56,-1.82,1.04 (inactive),-0.462,-0.0103,0.169 (inactive)
O=C(NN=C1C[C@@H](O)[C@@H](O)[C@@H]2[C@@H]3C(=O)N(C[C@@H]4CCCO4)C(=O)[C@@H]3CC[C@H]12)OCc1ccccc1,0.801 (inactive),0.318,1.35 (inactive),0.278 (inactive),0.284 (inactive),0.404 (inactive),-0.249,-0.92 (inactive),0.0865 (inactive),-0.165,-0.0032,-0.0428,-0.718,0.338,-0.0238,-0.249,-0.0601 (inactive),0.536,-0.853,-0.714 (inactive)
COc1cccc([C@H]2Oc3ccc(OC)cc3C(=NOC[C@@H](C)[C@H](OCc3ccccc3)C(C)C)[C@@H]2O)c1,-1.25 (inactive),-0.0428,2.57 (inactive),0.947 (inactive),0.0083 (inactive),0.612 (inactive),-0.891,-0.364 (inactive),-2.1 (inactive),-1.97,-0.956,0.488,-0.744,-0.596,-2.12,-3.51,-0.65 (inactive),-0.188,0.748,0.385 (inactive)
CCC(=O)[C@@]1(O)C(=O)N2C(=C3C(=O)OCC[C@@H]31)N(Cc1ccccc1)C(C)=C(C(=O)OC)[C@H]2c1ccccc1,-0.426 (inactive),-0.103,0.246 (inactive),0.633 (inactive),-0.242 (inactive),0.465 (inactive),-0.131,0.0553 (inactive),-0.147 (inactive),0.245,-0.0783,-1.09,0.237,-0.184,0.596,-0.255,-0.0375 (inactive),-0.179,0.676,-0.342 (inactive)
CO[C@H]1COC(=O)CC=C[C@H](C)[C@@H](OC)COC(=O)[C@@H](C)NC(=O)CC=C[C@@H]1C,0.0321 (inactive),-0.152,-0.848 (inactive),-0.863 (inactive),-0.372 (inactive),-1.99 (inactive),1.03,-0.22 (inactive),0.403 (inactive),-0.0966,0.181,0.0797,-1.72,-0.227,0.0777,-0.0888,-1.76 (inactive),-0.244,-0.582,0.66 (inactive)
CCOC(=O)NN=C1C[C@@H](O)[C@@H](O)[C@@H]2[C@@H]3C(=O)N(c4ccc(F)cc4F)C(=O)[C@@H]3CC[C@@H]12,-0.588 (inactive),0.197,1.73 (inactive),0.719 (inactive),0.171 (inactive),0.0581 (inactive),-0.561,0.992 (inactive),0.605 (inactive),-0.407,0.187,-0.384,-1.12,0.218,0.617,0.333,0.076 (inactive),0.285,-0.326,0.485 (inactive)
C=CC[C@@H]1C=C[C@H](ON=C2[C@H]3CCn4c(=O)n(-c5ccccc5)c(=O)n4[C@H]3[C@H](O)[C@@H]3O[C@H]23)[C@@H](CO)O1,-0.263 (inactive),-0.28,1.56 (inactive),1.07 (inactive),0.204 (inactive),0.588 (inactive),-1.02,-0.276 (inactive),0.964 (inactive),0.394,-0.547,-0.203,-0.683,-1.21,-0.997,-0.568,-1.65 (inactive),-0.172,0.0203,-0.674 (inactive)
